Measured values as given in PubChem BioAssay AID651812 (National Center for Advancing Translational Sciences (NCATS), 2012).
The campaign covered roughly 2,100 compounds. About 650 (31%) were called active. Not shown: some 16% with an inconclusive outcome. The list shows a part of the results. Values without a mark were called inactive. Calls come from the whole dose curve; as a rule, active = well fitted inhibition curve with a large enough effect; inconclusive = small, poorly fitted or top-dose-only effect; inactive = flat fitted curve, though single readings scatter.

assay: qHTS for inhibitors of Vif-A3G interactions: Cherry picks; conditions: HeLa A3G-eYFP + Vif (tagged APOBEC3G with the HIV-1 protein that degrades it), 24 h; Potency: eYFP fluorescence increase; series mostly up to 36.9 µM; activity, negative = fluorescence increase: at the top concentration; note: nearly all actives have a fitted effect of over 80% in size; for activity, negative = fluorescence increase: % of control where 0% means no effect
Procedure, shortened: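 HeLa cells stably expressing A3G-eYFP and Vif, cultured overnight then exposed to compounds at several concentrations for 24 hours at 37 C, 5% CO2; cellular yellow fluorescence (488 nm ex, 500-530 nm em) imaged on Acumen, MG132 positive control.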
Potency is the fitted concentration of half-maximal effect.

Row | SMILES | activity, negative = fluorescence increase | Potency
1 | O=C(NN=Cc1c(O)ccc2ccccc12)c1ccc2c(c1)OCO2 | -26.3% [at 46.1 µM] | –
2 | O=C(N/N=C/c1cccc2ccccc12)c1cc2ccccc2o1 | -0.291% | –
3 | CCN(C)c1ccc(/C=N\n2nnnc2N)cc1 | -4.68% | –
4 | CC(=O)Nc1ccc(-c2ccnc3c2CC(C(=O)NCc2cccc(Cl)c2)O3)cc1 (stereo not drawn) | -14.7% | –
5 | O=C(O)Cc1sc(NC2CCCCC2)nc1-c1ccc(Cl)cc1 | -0.33% [at 46.1 µM] | –
6 | Cc1cc(N)cc(C)c1-c1c(Br)cc(N)cc1Br | -5.29% | –
7 | COc1ccc(NC(=O)/C(C#N)=C/C=C/c2ccco2)cc1 | -1.01% | –
8 | COc1ccc2nc(NC(=O)Nc3ccccc3OC)sc2c1 | 0.903% | –
9 | CC1(C)Cc2nc3sc4c(=O)n(CC(=O)NCc5ccccc5)cnc4c3cc2CO1 | -5.27% | –
10 | Cc1nc2c3cc(F)ccc3n(Cc3ccccc3F)c2s1 | -11.9% | –
11 | CCN(CC)C(=O)Cn1c(=O)n(-c2ccccc2)c(=O)c2c3c(sc21)CCC3 | 11.4% [at 46.1 µM] | –
12 | Cc1ccc(C(=O)NC2c3ccccc3-c3ccccc32)cc1 | -6.92% | –
13 | COc1ccccc1C(=O)N1CCN(c2cccc(Cl)c2)CC1 | -4.75% | –
14 | COc1ccc(C)c(Cn2c(-c3nonc3N)nc3ccccc32)c1 | -6.51% | –
15 | COc1cc(-c2noc(C)c2/C=C/c2ccc(OC(C)=O)cc2)cc(OC)c1OC | -1.58% | –
16 | CCS(=O)(=O)N1N=C(c2cccc(NS(C)(=O)=O)c2)CC1c1ccc(C)cc1 (stereo not drawn) | – | 18.4 µM (active)
17 | CN(Cc1cnn(Cc2ccccc2)c1)C(=O)c1cccc(S(=O)(=O)N2CCOCC2)c1 | -3.86% | –
18 | COc1ccc2nc(SCC(=O)N3CC(=O)Nc4ccccc43)c(C#N)cc2c1 | – | 23.1 µM (active)
19 | Cc1ccc2nccc(/C=C/c3ccc(N(C)C)cc3)c2c1 | – | 16.4 µM (active)
20 | COc1ccc2oc(-c3ccccc3[N+](=O)[O-])cc(=O)c2c1 | -8.58% | –
21 | C/C(CC(=O)NCc1ccc(Cl)cc1)=N\NC(=O)COc1ccc(C)cc1Br | -1.44% | –
22 | O=C(NCc1ccccc1)C(=O)NCC1COc2ccccc2O1 (stereo not drawn) | -0.45% | –
23 | O=Cc1sc(Nc2ccccc2)nc1Cl | – | 23.1 µM (active)

Row | SMILES | activity, negative = fluorescence increase | Potency
24 | Cc1cc(N2CCCC2)ccc1/C=C1/C(=O)N(C)C(=S)N1C | – | 18.4 µM (active)
25 | CCOC(=O)Cn1c(=O)c(-c2cc(Br)ccc2N)nc2ccccc21 | – | 11.6 µM (active)
26 | COc1ccccc1N1C(=O)C2C(C(=O)c3ccccc3)=NN(c3ccc(C)cc3)C2C1=O (stereo not drawn) | -26.3% | –
27 | COc1ccc(NC(=O)c2oc3ccc(S(=O)(=O)N4CCOCC4)cc3c2C)cc1 | -0.471% | –
28 | COc1ccc(Cl)cc1NC(=O)CN(C)CC(=O)Nc1ccccc1N1CCOCC1 | -10.8% | –
29 | CCc1ccc2nc(SCC(=O)Nc3ccccc3N3CCOCC3)c(C#N)cc2c1 | -24.4% [at 46.1 µM] | –
30 | CCN1/C(=C\C=C(C(C)=O)C(C)=O)Sc2ccccc21 | – | 20.6 µM (active)
31 | COc1ccc(S(=O)(=O)N2CCN(C(=O)c3ccc([N+](=O)[O-])o3)CC2)cc1 | 1.28% | –
32 | Cc1cccc2cc3c(N)c(C(=O)N4CCCc5ccccc54)sc3nc12 | – | 14.6 µM (active)
33 | O=C(NCc1ccc2c(c1)OCO2)c1cc([N+](=O)[O-])ccc1N1CCOCC1 | -3.98% | –
34 | COc1ccc2c(Cl)c(C(=O)N/N=C3\CCCC(=O)C3)sc2c1 | – | 17.7 µM (active)
35 | CC(C)NC(=S)N/N=C1\CCCCc2ccccc21 | 10.1% [at 46.1 µM] | –
36 | O=c1c[n+]([O-])c2ccccc2n1OCc1c(F)cccc1F | -23.5% | –
37 | CCOC(=S)SCC(=O)N1CCc2cc(OC)ccc2C1C1C(=O)CCCC1=O (stereo not drawn) | -8.79% | –
38 | CC(=O)/C(N=Nc1cc(C)ccc1O)=C(\C)O | – | 16.4 µM (active)
39 | Cn1cc(/C=C/c2ccnc3ccccc23)c2ccccc21 | – | 23.1 µM (active)
40 | O=c1[nH]c2ccccc2nc1/C=C(\O)c1cccs1 | – | 18.4 µM (active)
41 | O=C1OC(/C(=C\Nc2cc(Cl)ccc2O)[N+](=O)[O-])c2ccccc21 (stereo not drawn) | -18.2% | –
42 | COc1ccc(C(=O)c2ccc(OC)c(OC)c2OC)cc1 | -6.12% | –
43 | O=C(N/N=C/c1cccs1)c1n[nH]c2c1CCC2 | 0.292% | –
44 | COc1cccc(/C(O)=C/c2nc3ccc(C(=O)NCCc4cccc(C)c4)cc3[nH]c2=O)c1 | – | 11.6 µM (active)
45 | COc1cc(C=C2CCCC(=Cc3ccc(OCC4CO4)c(OC)c3)C2=O)ccc1OCC1CO1 (stereo not drawn) | -3.47% | –
46 | O=c1oc2c3c4c(cc2c(C(F)(F)F)c1CCN1CCOCC1)CCCN4CCC3 | – | 7.31 µM (active)

Row | SMILES | activity, negative = fluorescence increase | Potency
47 | O=C1/C(=C/c2ccc(O)cc2)SC(=S)N1CC1CCCO1 (stereo not drawn) | 2.84% [at 46.1 µM] | –
48 | Cc1ccc(NC(=O)/C(C#N)=C\c2ccc(-c3ccc(Cl)cc3)o2)c(C)c1 | – | 7.31 µM (active)
49 | COC(=O)c1sccc1S(=O)(=O)N(CC(=O)Nc1cc(F)ccc1F)c1ccc(C)c(C)c1 | 2% [at 46.1 µM] | –
50 | CCN(CC)c1ccc2c(cc1=O)[C@@H](NC)CCc1cc(OC)c(OC)c(OC)c1-2 | -19.2% | –
51 | CCN1/C(=C/c2cccc[n+]2C)Sc2ccc(OC)cc21 | – | 16.4 µM (active)
52 | CN(C)c1ccc(/C=C/C=C/c2ccnc3ccccc23)cc1 | – | 5.8 µM (active)
53 | Nc1c(C(=O)N/N=C/c2cccnc2)oc2nc(-c3ccccc3)cc(-c3ccco3)c12 | – | 5.8 µM (active)
54 | O=C1[C@@H]2[C@@H](CN3CN(c4ccccc4)N=C(c4ccccc4)[C@@]23c2ccccc2)C(=O)N1c1ccccc1 | -0.0506% [at 46.1 µM] | –
55 | CCN1C(=O)/C(=C/C=C2\N(CC)c3cc(S(=O)(=O)N(C)C)ccc3N2c2ccccc2)SC1=S | – | 4.44 µM (active)
56 | O=C1CC(c2cc(F)ccc2F)c2cc3c(cc2N1)CCC3 (stereo not drawn) | -1.72% | –
57 | Cc1ccc(-c2cc(C(=O)N/N=C/C(Br)=C/c3ccccc3)n[nH]2)o1 | -8.76% | –
58 | COc1ccc(-c2coc3cc4oc(=O)cc(-c5ccccc5)c4cc23)cc1F | -6.21% | –
59 | CCOc1cc(S(=O)(=O)NCc2ccc(OC)cc2)c(OCC)cc1-n1cnnn1 | -7.38% | –
60 | CCN(CC)c1ccc2cc(-c3nc(-c4cccs4)no3)c(=O)oc2c1 | – | 2.91 µM (active)
61 | CCOc1ccc(Br)cc1C1C(C(=O)OC)=C(N)Oc2cc(N(C)C)ccc21 (stereo not drawn) | -9.94% | –
62 | Cc1ccc2c(c1)C=CC(C#N)N2C(=O)c1ccccc1 (stereo not drawn) | -2.86% | –
63 | CCC/C=N/NC(=O)c1[nH]c2c([N+](=O)[O-])cccc2c1C | -10.4% | –
64 | COc1ccc2o/c(=N/NC(=O)c3cccs3)c(C(N)=O)cc2c1 | – | 14 µM (active)
65 | CCOC(=O)c1c(C)nc2sc(C(=O)Nc3ccc(OC)cc3)c(N)c2c1-c1ccc(OC)cc1 | 4.85% | –
66 | COc1ccc2nc3ccccc3nc2c1NC(=O)c1ccc(Cl)cc1 | – | 20.6 µM (active)
67 | CC(=O)Nc1ccc(S(=O)(=O)Nc2nc3ccccc3nc2Nc2ccc3ccccc3c2)cc1 | -25.1% [at 46.1 µM] | –
68 | O=c1cc(-c2ccccc2)[nH]c2ccccc12 | -0.648% | –
